Molecules are shown by their SMILES. Among all 4,100 compounds or so, about 1,600 (39%) were called active. Not shown: some 25% with an inconclusive outcome. The call rests on the fitted dose curve; in most records, active means well fitted inhibition curve with a large enough effect; inconclusive means small, poorly fitted or top-dose-only effect; inactive means no such curve, though single readings can be large or run the other way. Some of the results follow. Where a call stands in place of a potency, no number is given.

This passage reports Potency results from PubChem BioAssay AID1347416 (National Center for Advancing Translational Sciences (NCATS), 2020).
Potency means the concentration at half of the fitted maximal effect.

A short description of this experiment: qHTS Validation assay for Inhibitors of Plasmodium falciparum Dd2 growth in vitro. Further: nearly all actives have a fitted effect of over 70% in size. The settings on record: P. falciparum Dd2 in RBCs, SYBR Green growth, 72 h; series mostly up to 28.7 µM. Put shortly: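 P. falciparum Dd2-infected red blood cells (2.5% hematocrit, 0.3% parasitemia) grown 72 h at 37 °C under 5% O2 with compounds in a titration, 29 uM to 0.5 nM final. Growth read as SYBR Green-1 fluorescence after ~16 h lysis; artesunate 300 nM as positive control.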
In general terms: Quantitative high-throughput screening tests each substance at several concentrations.
For the molecule `C=CCc1c(C)[nH]c2ccc(C)cc2c1=O`, the Potency entry was “inactive”.
Then `COc1ccc(-c2csc3ncnc(Cl)c23)cc1`, with 4.22 µM (active); and `CC(C)CCN1CCC(N2CCN(S(=O)(=O)c3ccc4c(c3)CCCC4)CC2)C1=O` (stereo not given), with 9.44 µM (active).
For the molecule `CN1CCOc2c(C(=O)NCCc3cnc[nH]3)cc(-c3ccc(N4CCOCC4)cc3)cc21`, the Potency result was “inactive”.
Then `O=C(NCc1ccco1)C1CCc2sc(C(=O)N3CCCCCC3)cc2C1` (stereo not given), with “inactive”; and `Cc1ccc(C(=O)N2CCCN(c3cc(-c4ccc(Br)cc4)[nH]n3)CC2)cn1`, with “inactive”.
Then `O=C1NCCCCCN(C(=O)c2ccsc2)[C@@H]2C[C@@H](C(=O)N3CCc4ccccc4C3)C[C@H]12`, with “inactive”; and `Cc1noc(CN(C)C(=O)C2C3C(=O)N(Cc4ccc(C)c(C)c4)C[C@@]34C=C[C@@H]2O4)n1` (stereo not given in full), with “inactive”.
With `COc1cccc(NC(=O)c2ccc(NCCCN3CCC(C)CC3)c([N+](=O)[O-])c2)c1`, the Potency was 7.5 µM (active).
Then `Cc1ccc(-n2ncc(C(=O)N3CCN(c4cc(Cl)ccc4C)CC3)c2C2CCN(C(=O)OC(C)(C)C)CC2)cc1`, with 8.41 µM (active).
On to `CN(Cc1cccn1C)C(=O)C1CC1`, for which the Potency entry was “inactive”.
The result for `CCOC(=O)c1c(CN2CCN(c3ccccc3)CC2)oc2cc(Br)c(O)cc12` reads 1.88 µM (active); that for `CC(=O)Nc1ccc(CN2C(=O)OC3(CCN(C(=O)C4CCC4)CC3)C2(C)c2ccccc2)cc1` (stereo not given), “inactive”.
For the molecule `O=C(NCCCNc1ccnc2cc(Cl)ccc12)c1ccccc1F`, the Potency was 0.842 µM (active).
Regarding `CC(=O)Nc1ccc(S(=O)(=O)N2CCC(n3c(C)nc4cccnc43)CC2)cc1`, the Potency entry is “inactive”.
The result for `Cc1noc(-c2cccs2)c1C(=O)NC(C)c1cccc2ccccc12` (stereo not given) reads 0.668 µM (active).
The result for `CCC(=O)O[C@]1(C(=O)CCl)[C@@H](C)C[C@H]2[C@@H]3C[C@H](F)C4=CC(=O)C=C[C@]4(C)[C@@]3(F)[C@@H](O)C[C@@]21C` reads 10.6 µM (active); that for `CN(CC1CCOCC1)C(=O)c1cccc(Cl)c1`, “inactive”.
The result for `CCCOC(=O)c1ccc(-c2c(C)noc2-c2ccc(OC)cc2O)o1` reads 1.88 µM (active); that for `CCN1C(=O)c2cccc3c(S(=O)(=O)Nc4ccccc4)ccc1c23`, “inactive”; that for `Cc1nn2c(c1-c1ccccc1Oc1ccccc1)N(C(=O)Cc1cccc(F)c1)CCC2`, “inactive”.
`COc1cccc(/C(C#N)=C/c2c(-c3ccc(Cl)cc3)nc3c(C)cccn23)c1`: the Potency was 5.96 µM (active).
With `Cc1nc(C)c(C(=O)NCC2CCCCC(=O)N2)s1` (stereo not given), the Potency entry is “inactive”.
The result for `COc1ccc(S(=O)(=O)N(C)C)cc1NC(C)C(=O)Nc1cccc(C#N)c1` (stereo not given) reads 6.68 µM (active); that for `COc1cccc(Nc2ccc3c(n2)C(C)(C(=O)NCC2CC2)CN(C)C3)c1` (stereo not given), 12.2 µM (active); that for `Cc1ccc(CNC(=O)CN2CCN(Cc3ccc(F)cc3Cl)C2=O)cc1`, “inactive”.
Then `COc1ccc(NC(=O)CSc2nc(-c3ccc(OC)cc3)[nH]c2-c2ccc(F)cc2)cc1`, with “inactive”; and `Cc1nc2c(c(-c3ccc(Cl)cc3)n1)CCN(C(=O)c1ccc(C(F)(F)F)cc1)CC2`, with “inactive”.
The result for `CC(C)(C)c1ccc(C(=O)N2CCC3(C2)NC(=O)N(Cc2ccc(Cl)cc2)C3=O)cc1` (stereo not given) reads “inactive”.
Consider `CS(=O)(=O)N1CCC(C2CCN(C(=O)Cc3ccc(Cl)cc3)C2)CC1` (stereo not given), for which the Potency entry is “inactive”.
As to `Cc1ccccc1NC(=O)c1c(C)oc2ccc(O)c(CN(C)Cc3ccccc3)c12`, the Potency is 2.37 µM (active).
Then `CC(NC(=O)Cc1cccc(F)c1)C(=O)N1CCN(c2ccccn2)CC1` (stereo not given), with “inactive”.
As for `CCOC(=O)c1cnc(-n2nc(C)cc2C)nc1NC1CCCC1`, the Potency was 8.41 µM (active).
The result for `Clc1ccc2c(N/N=C/c3cccc(Br)c3)ccnc2c1` reads 10.6 µM (active); that for `CCc1ccc(-c2nn(CC(=O)NC3CCCCC3)c3c2cnc2ccc(OC)cc23)cc1`, 9.44 µM (active).
The result for `O=C(Cc1ccc(NC(=O)N2CCSc3ncccc32)cc1)NCCc1ccccc1` reads “inactive”.
As to `Cc1cn2nc(C(=O)N3CCC(NC(=O)c4nccc5ccccc45)CC3)cc2c(=O)[nH]1`, the Potency result is “inactive”.
The result for `CC(C)CCN1CCn2c(nn(-c3ccc([N+](=O)[O-])cc3)c2=O)C1` reads 17.2 µM (active).
As to `CCC(Sc1nc2c(c(=O)n1CC)SC(C)C2)C(=O)OC` (stereo not given), the Potency entry is “inactive”.
Then `Cc1ccc(S(=O)(=O)c2nnn3c2nc(N2CCN(c4ccccn4)CC2)c2ccccc23)cc1`, with 7.5 µM (active); and `COc1cc2c(cc1OC)C(c1ccccc1N)=NCC2`, with “inactive”; and `COc1ccccc1-c1nnc2n1C(C(=O)NCCc1ccc(Cl)cc1)CC2` (stereo not given), with 3.35 µM (active).
Regarding `Oc1ccc(-c2nc(C3CC3)nc3c2CN(CC2CCCCC2)CC3)cc1`, the Potency was 6.68 µM (active).
`O=C(Nc1ccc(C(=O)OC[C@@H]2CCCN3CCCC[C@H]23)cc1)c1cccc(Br)c1`: the Potency is 6.68 µM (active).
The result for `CN(CC1(C)CCOCC1)C(=O)c1ccoc1` reads “inactive”; that for `CN(CC1CCN(CCc2ccc(Cl)cc2)CC1)C(=O)c1ccccc1C#N`, “inactive”.
The result for `Cc1sc2ncnc(SC(C)C(=O)N3c4ccccc4Sc4ccccc43)c2c1C` (stereo not given) reads “inactive”; that for `CCC(=O)C1=C(c2cccc([N+](=O)[O-])c2)N(C(=O)CC)n2c(nnc2C2CCCCC2)S1`, 1.88 µM (active); that for `Cc1cc(Oc2c(C(F)(F)F)oc3c(CN4CCC(C)CC4)c(O)ccc3c2=O)cc(C)c1Cl`, 0.75 µM (active).
The result for `COC(=O)C1C2C=CC3(CN(Cc4cccs4)C(=O)C13)O2` (stereo not given) reads “inactive”; that for `Cc1ccc(C)c(Oc2c(C(F)(F)F)oc3c(CN4CCN(C)CC4)c(O)ccc3c2=O)c1`, 0.75 µM (active).
Consider `CNC(=O)[C@@H]1CN(Cc2ccc(C#N)cc2)C[C@H]1COC`, for which the Potency result is “inactive”.
In the case of `Cc1cc(NCc2ccco2)nc2cc(O)ccc12`, the Potency was 6.68 µM (active).
Then `COc1cc(Cl)ccc1C(=O)N1CC[C@@](C)(O)[C@@H](O)C1`, with “inactive”; and `COc1cc(O)c(C(CCN2CCCC(C)C2)c2ccc3c(c2)OCO3)c(OC)c1` (stereo not given), with 0.531 µM (active); and `Cc1ccc(C)c(N2CCN(CCCNC(=O)c3cnn(-c4cccc(Cl)c4)c3C3CCN(C(=O)OC(C)(C)C)CC3)CC2)c1`, with 8.41 µM (active).
For the molecule `O=C1Nc2ccccc2CC12CCCCN2Cc1ccc(C(F)(F)F)cc1` (stereo not given), the Potency result was “inactive”.
The result for `CCC(=O)N1CCc2cc(Br)cc(S(=O)(=O)C3(C(=O)OC)CC3)c21` reads 3.76 µM (active); that for `Cc1nc(-c2ccccc2OC2CN(S(=O)(=O)Cc3ccccc3F)C2)no1`, “inactive”.
In the case of `Cc1ccc(Cl)cc1NC(=O)c1nnn(Cc2ccccc2)c1N`, the Potency result was “inactive”.
As to `CCOC(=O)Cn1c(=O)oc2cc(S(=O)(=O)N3CCCC(C)C3)ccc21` (stereo not given), the Potency result was “inactive”.
Then `O=C(Nc1ccc(Cl)cc1)N1CCC2(CC1)CCN(Cc1cccs1)c1ccccc1O2`, with 8.41 µM (active); and `O=c1cc(Nc2ccc3c(c2)OCCO3)[nH]c(=O)n1C1CCCCC1`, with “inactive”.
Then `COc1ccc(CN2C(=O)C(NC(=O)c3ccccc3C)(C(F)(F)F)N=C2c2ccccc2)cc1` (stereo not given), with “inactive”; and `c1ccc(-c2noc(-c3cncnc3NC3CCCCCC3)n2)cc1`, with “inactive”.
Then `COc1ccc(-n2cc(CNC3CCN(C)CC3)c(-c3cccc(F)c3)n2)cc1`, with 10.6 µM (active).
Consider `Cc1cccc(NC2=C/C(=N/S(=O)(=O)c3cccs3)c3ccccc3C2=O)c1`, for which the Potency is 0.168 µM (active).
As to `O=C(CN1CCN(S(=O)(=O)c2cccs2)CC1)NCC1CCCCC1`, the Potency result was “inactive”.
Then `COc1ccc(C2CC(c3cccs3)=NN2C(=O)c2ccc(Br)o2)cc1` (stereo not given), with 5.31 µM (active); and `CCc1ccc(CNC(=O)C2CCN(c3cc(C(F)(F)F)nc(C)n3)CC2)cc1`, with “inactive”; and `CN1C2CCC1/C(=C\c1ccccc1)C(=O)/C2=C\c1ccccc1`, with 2.11 µM (active).
Turning to `O=C(C1CCC1)N1CCCCCC1c1nnc(-c2ccccc2)o1` (stereo not given), the Potency result is “inactive”.
Then `CN(Cc1ccc(C2CC(=O)Nc3n[nH]c(C4CCC4)c32)o1)S(C)(=O)=O` (stereo not given), with “inactive”; and `CCN(C(=O)c1cc2cc(Br)cc(OC)c2oc1=O)c1ccccc1`, with “inactive”.
The result for `Cc1cc(C)c(CNC(=O)c2cc(-c3ccnn3C)cc3c2OCCN3C(C)C)c(=O)[nH]1` reads 15.3 µM (active); that for `Cc1cnc(C(=O)N[C@@H]2CCC[C@@H]2C(=O)N2CCC(Cc3ccccc3)CC2)cn1`, “inactive”.
Take `CCOc1ccc(C2=C(C(C)=O)Sc3nnc(C)n3N2C(C)=O)cc1`: the Potency is 5.31 µM (active).
In the case of `CCN(CC)c1ccc(C(=O)N2CCCC(n3cc(-c4noc(C)n4)nn3)C2)cc1` (stereo not given), the Potency result was “inactive”.
Then `CCc1nc(NC(=O)C2c3ccccc3C(=O)N(CCOC)C23CCCC3)sc1C` (stereo not given), with 5.96 µM (active).
As to `COc1ccccc1C1CC(c2ccccc2)=NN1C(=O)c1ccccc1` (stereo not given), the Potency is 2.37 µM (active).
The result for `Cc1cccc(NC(=O)CN(c2ccc(F)cc2)S(C)(=O)=O)c1` reads “inactive”; that for `CCCN(CC1CCOC1)C(=O)c1ccc(F)c(Cl)c1` (stereo not given), “inactive”; that for `COc1ccc(CCNc2nc3cc(OC)c(OC)cc3c3nc(-c4ccccc4)nn23)cc1OC`, 2.37 µM (active).
As for `CCN(C(=O)CSc1nc(-c2ccc(C(C)C)cc2)no1)c1ccccc1`, the Potency is 0.944 µM (active).
Then `Cc1ccc(Oc2c(CCC(=O)NC(C)C)c(C)nn2-c2ccccc2)cc1`, with “inactive”.
Take `CC(C)C[C@@H]1N[C@H](C(=O)NC(C)C)Cc2cn(Cc3ccncc3)c3cccc1c23`: the Potency is 17.2 µM (active).
On to `COc1ccc2[nH]c(C[C@@H]3C[C@@H](C(C)C)[C@H](CNCc4cccnc4)C=C3C)nc2n1`, for which the Potency is 19.3 µM (active).
On to `COc1ccc2c(c1)c(=O)c(S(=O)(=O)c1ccc(F)cc1)cn2CC(=O)Nc1ccc(C)cc1C`, for which the Potency entry is “inactive”.
Then `COCc1nc2nc(-c3ccccc3)c(Nc3ccc(F)cc3)cc2n1C`, with “inactive”; and `CCOc1ccc(-c2cc3nc(C4CCN(C(=O)OC(C)(C)C)CC4)c(C(=O)Nc4ccc(C(=O)OC)cc4)cn3n2)cc1`, with 4.73 µM (active).
The result for `CCC1=C(C(=O)OC)C(c2cccc(F)c2)N2C(CC(=O)NCCc3cccs3)=CSC2=N1` (stereo not given) reads 9.44 µM (active); that for `O=C(Nc1cccc(Oc2ccc(C(=O)O)c(C(=O)O)c2)c1)c1ccc(-c2ccccc2)cc1`, “inactive”.
As to `c1ccc(CCNc2ccnc3cc4ccccc4cc23)cc1`, the Potency is 1.68 µM (active).
Then `CN1CCCN(C(=O)C2CCCO2)c2ccccc21` (stereo not given), with “inactive”; and `Cc1ccc(-c2nc3ccccc3c(=O)n2O)cc1`, with “inactive”.
